Assay results: PubChem BioAssay (EPA / NIEHS)
Results filed as inconclusive are left out. Active and inactive are the calls of the source. Rule for the calls, unless noted: active = hit-call score of the fitted dose curve at least 0.9, where 1 is the maximum; inactive = score below 0.9.

Legend:
[1] = Tanguay_ZF_120hpf_BRN: Oregon State University Tanguay Lab 120 Hour Post-fertilization zebrafish Assay for Brain Region Malformation (AID 2284402)
Procedure, shortened: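 Binary brightfield scoring of brain malformation at 120 hpf in 5D wild-type larvae, chorion removed with pronase at 4 hpf. Static exposure began at 6 hpf, 28C, sealed plates, DMSO 0.64% (vol/vol) as vehicle baseline.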

[2] = Tanguay_ZF_120hpf_TCHR: Oregon State University Tanguay Lab 120 Hour Post-fertilization zebrafish Assay for Touch Responsive (AID 2284403)
Procedure, shortened: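 Binary touch-response calls are made at 120 hpf in 5D wild-type zebrafish larvae. These larvae were dechorionated with pronase and exposed singly from 6 hpf in sealed, dark plates at 28 °C with 0.64% DMSO final; dead embryos are excluded.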

[3] = Tanguay_ZF_120hpf_ANY: Oregon State University Tanguay Lab 120 Hour Post-fertilization zebrafish Assay for Any Mortality and Malformation (AID 2284404)
Procedure, shortened: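 Dechorionated Tropical 5D wild-type embryos, one per well from 6 hpf, static exposure in sealed, dark plates at 28C until 120 hpf, 0.64% DMSO final. Brightfield scoring of mortality and malformations as binary presence/absence, pooling 13 morphology endpoints.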

[4] = CCTE_Padilla_ZF_Score.Craniofacial: CCTE's 144 Hour Post-fertilization zebrafish Assay Score for Craniofacial Malformation, Padilla Lab (AID 2284405)
Procedure, shortened: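 Craniofacial defects were scored at 6 dpf by two blinded observers using stereomicroscopy. Exposure of wild-type embryos began at 6–8 hpf in sealed wells of 10% Hanks' solution at 26C, with chemical removed by rinsing at 5 dpf.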

[5] = CCTE_Padilla_ZF_Score.Spine: CCTE's 144 Hour Post-fertilization zebrafish Assay Score for Spine Malformation, Padilla Lab (AID 2284407)
Procedure, shortened: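 Spine malformation scored at 6 dpf by two independent blinded observers under stereomicroscope, after static sealed exposure from 6–8 hpf at 26C in Hanks' solution with rinse on 5 dpf. Positive-direction fit against DMSO control.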

[6] = CCTE_Padilla_ZF_Score.Position: CCTE's 144 Hour Post-fertilization zebrafish Assay Score for Position, Padilla Lab (AID 2284409)
Procedure, shortened: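 Wild-type zebrafish embryos (with chorions) exposed singly from 6–8 hpf in sealed wells of Hanks' solution at 26C, rinsed at 5 dpf. At 6 dpf, blinded assessors scored abnormal water-column position by brightfield stereomicroscopy, relative to DMSO.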

[7] = CCTE_Padilla_ZF_Score.Living: CCTE's 144 Hour Post-fertilization zebrafish Assay Score for Viability, Padilla Lab (AID 2284410);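 note: larval death at 6 dpf judged by absent heartbeat or coagulation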
Procedure, shortened: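 Mortality at 6 dpf, judged as absent heartbeat or coagulation by two blinded observers, after sealed static exposure beginning at 6–8 hpf at 26C. Larvae were rinsed free of chemical at 5 dpf, and activity was fitted relative to DMSO.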

[8] = CCTE_Padilla_ZF_Score.Tail: CCTE's 144 Hour Post-fertilization zebrafish Assay Score for Tail Malformation, Padilla Lab (AID 2284414)
Procedure, shortened: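 Tail malformations were scored at 6 dpf by two blinded assessors under a stereo microscope. Chorionated embryos had been exposed from 6-8 hpf in sealed wells of 10% Hanks' at 26 C, then rinsed free of chemical at 5 dpf.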

[9] = tested on: SRY-box transcription factor 17 (SOX17) Protein Expression, Deisenroth Lab, SOX17 (gene 64321); assay: CCTE_Deisenroth_DEVTOX-GLR_Endo_SOX17: CCTE's DevTox GLR-Endo Assay Evaluation of SRY-box transcription factor 17 (SOX17) Protein Expression, Deisenroth Lab (AID 2284413)
Procedure, shortened: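 RUES2-GLR human pluripotent cells were seeded 24 h, then differentiated toward endoderm for 48 h with two chemical exposures 24 h apart (10-point series, 1 nM - 200 uM). Nuclei-stained fixed cells were imaged; endpoint is percent change in SOX17+ cells versus 0.2% DMSO.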

[10] = tested on: SRY-box transcription factor 2 (SOX2) Protein Expression, Deisenroth Lab, SOX2 (gene 6657); assay: CCTE_Deisenroth_DEVTOX-GLR_Endo_SOX2: CCTE's DevTox GLR-Endo Assay Evaluation of SRY-box transcription factor 2 (SOX2) Protein Expression, Deisenroth Lab (AID 2284412; active = hit-call score of the fitted dose curve at least 0.9, where 1 is the maximum)
Procedure, shortened: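 Endpoint is percent SOX2-positive cells (SOX2+ count/total cells) minus 0.2% DMSO control, from high-content imaging of fixed, nuclear-stained RUES2-GLR cells. Dosing twice at 24 h intervals over 48 h differentiation, 1 nM–200 uM in 10 points.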

Measured: AC50

O=P(O)(O)CCC(F)(F)C(F)(F)C(F)(F)C(F)(F)C(F)(F)C(F)(F)C(F)(F)C(F)(F)F
active: [6] 65.2 µM | [7] 11.8 µM
inactive: [1] | [2] | [3] | [4] | [5] | [8]

O=C(O)CCC(F)(F)C(F)(F)C(F)(F)C(F)(F)C(F)(F)F
inactive: [1] | [2] | [3] | [4] | [5] | [8]
active: [6] 10.7 µM | [7] 28.3 µM

O=CC(F)(F)C(F)(F)C(F)(F)C(F)F
inactive: [4] | [5] | [6] | [7] | [8]

FCOC(C(F)(F)F)C(F)(F)F
inactive: [4] | [5] | [6] | [7] | [8]

O=C1NS(=O)(=O)c2ccccc21
inactive: [9]

C=CC(F)(F)C(F)(F)C(F)(F)C(F)(F)F
inactive: [4] | [5] | [6] | [7] | [8]

FC(F)(F)C1(F)C(F)(F)C(F)(F)C(F)(F)C(F)(C(F)(F)F)C1(F)F (stereo unspecified)
inactive: [4] | [5] | [6] | [7] | [8]

NC(C(F)(F)F)C(F)(F)F
inactive: [4] | [5] | [6] | [7] | [8]

COC(=O)C(F)(F)C(F)(F)C(F)(F)C(F)(F)C(F)(F)F
inactive: [4] | [5] | [6] | [7] | [8]

O=C(F)C(F)(F)C(F)(F)C(F)(F)C(=O)F
inactive: [4] | [5] | [6] | [7] | [8]

FC(F)(F)C1(F)C(F)(F)C(F)(F)C(F)(F)C1(F)F
inactive: [4] | [5] | [6] | [7] | [8]

FC(F)(F)N1C(F)(F)C(F)(F)OC(F)(F)C1(F)F
inactive: [4] | [5] | [6] | [7] | [8]

O=C(O)CCC(F)(F)C(F)(F)C(F)(F)C(F)(F)C(F)(F)C(F)(F)F
active: [7] 22.2 µM
inactive: [4] | [5] | [6] | [8]

O=CC(F)(F)C(F)(F)C(F)(F)F
inactive: [4] | [5] | [6] | [7] | [8]

OCC(F)(F)C(F)(F)C(F)(F)C(F)(F)C(F)(F)C(F)(F)C(F)(F)C(F)(F)C(F)(F)C(F)(F)C(F)(F)F
inactive: [1] | [2] | [3] | [4] | [5] | [6] | [7] | [8]

O=P(O)(O)CCC(F)(F)C(F)(F)C(F)(F)C(F)(F)C(F)(F)C(F)(F)F
inactive: [1] | [2] | [3] | [4] | [5] | [6] | [8]
active: [7] 32.1 µM

FC(F)=C(F)C(F)(F)C(F)(F)C(F)(F)C(F)F
inactive: [4] | [5] | [6] | [7] | [8]

CN(C)CCOC(c1ccccc1)c1ccccc1
active: [10] 2.01 µM | [9] 54.7 µM

CCCCc1oc2ccccc2c1C(=O)c1cc(I)c(OCCN(CC)CC)c(I)c1
active: [10] 31 µM | [9] 25.6 µM

O=C1OC(=O)C(F)(F)C1(F)F
inactive: [4] | [5] | [6] | [7] | [8]

CN(CCO)S(=O)(=O)C(F)(F)C(F)(F)C(F)(F)C(F)(F)C(F)(F)C(F)(F)C(F)(F)C(F)(F)F
active: [2] 29.6 µM | [3] 28.9 µM | [7] 10.7 µM
inactive: [1] | [4] | [5] | [6] | [8]

FC1(F)C=CC(F)(F)C1(F)F
inactive: [4] | [5] | [6] | [7] | [8]

CC(=O)Nc1ccc(O)cc1
inactive: [9]

O=C(O)C(F)(F)OC(F)(F)C(F)(F)OC(F)(F)C(F)(F)OC(F)(F)C(F)(F)C(F)(F)C(F)(F)F
active: [3] 34.4 µM | [6] 8.31 µM | [7] 8.88 µM
inactive: [1] | [2] | [4] | [5] | [8]

FC(OC(F)(F)C(F)(F)C(F)(F)F)C(F)(F)F (stereo unspecified)
inactive: [4] | [5] | [6] | [7] | [8]

CN(Cc1cnc2nc(N)nc(N)c2n1)c1ccc(C(=O)N[C@@H](CCC(=O)O)C(=O)O)cc1
active: [9] 0.319 µM

C=CC(=O)OCCC(F)(F)C(F)(F)C(F)(F)C(F)(F)C(F)(F)C(F)(F)C(F)(F)C(F)(F)F
inactive: [1] | [2] | [3] | [4] | [5] | [6] | [7] | [8]

O=C(OC(=O)C(F)(F)C(F)(F)F)C(F)(F)C(F)(F)F
inactive: [4] | [5] | [6] | [7] | [8]

O=C(CC(=O)C(F)(F)C(F)(F)C(F)(F)F)c1cccs1
active: [3] 67.7 µM | [7] 7.34 µM
inactive: [1] | [2] | [4] | [5] | [6] | [8]
